Assay outcomes: PubChem, National Center for Advancing Translational Sciences (NCATS)
A selection: hits, their analogues and other compounds. The true share with any hit is near 20%.
Pf growth 96h: P. falciparum growth inhibition at 96 hour, primary screen for plastid delayed-death inhibitors | P. falciparum luciferase reporter growth, 96 h | Potency, µM (highest dose often 28.7 µM), most hits filed as inhibitors | 320,000 tested, 6.9% active
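96 h incubation, 37 C, 5% CO2, of luciferase-reporter P. falciparum-infected RBCs (2% hematocrit, 0.05% parasitemia final) with test compounds; endpoint luminescence.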
Shiga inhibitor: inhibitors of Shiga toxin in Vero cells; Vero cells, Shiga toxin protein synthesis inhibition reporter; inhibition, % at 38.7 µM; AID 2315; 290,000 tested, 9.2% active; in the data active = inhibition mostly above about 28%, no sharp cut-off; inactive = mostly below about 43%
CHX counter: counter-screen hit for Shiga toxin inhibitors, cycloheximide; cell reporter, cycloheximide protein synthesis inhibition counterscreen; max response, %; 300,000 tested, 12% active; AID 2314; in the data active = max response mostly above about 13%, no sharp cut-off; inactive = mostly below about 14%; note: read at 38.3 µM for the half of the compounds with a filed dose
Pf growth 48h: inhibits P. falciparum growth in the first generation, 48 h; P. falciparum luciferase growth in erythrocytes, 48 h; Potency, µM (doses to about 28.7 µM), most hits filed as inhibitors; 310,000 tested, 5.9% active; AID 504832
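Erythrocytes infected with P. falciparum carrying an integrated firefly luciferase reporter (2% hematocrit, 0.1% parasitemia final) were exposed to compounds in RPMI 1640 with 0.5% Albumax at 37 C, 5% CO2. Growth inhibition was scored as reduced luminescence.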
HCMV antiviral: inhibitors of human cytomegalovirus; HFF cells, HCMV-luciferase reporter, 72 h; hits give low values; AID 1259415; activity change, negative = inhibition, % at 57.5 µM; 410,000 tested, 4.5% active; in the data active = activity change below about -60%; inconclusive = no clear call, values can overlap the other calls; inactive = above about -39%
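Two compound doses tested in HFFs infected with HCMV-luciferase, MOI 1 PFU/cell, 72 h at 37C. Lysate luminescence read with OneGlo; data normalized against buffer-only and 10uM Salinomycin inhibitor controls.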
Of the large screens only hits and unclear results are named; the others gave an inactive call. Unless noted, calls come from the whole dose curve; as a rule, active = well fitted inhibition curve with a large enough effect; inconclusive = small, poorly fitted or top-dose-only effect, or another doubt; inactive = no such curve, though single readings can be large or run the other way.

COc1ccc(C2c3ccc4ccccc4c3Oc3ncn(CCO)c(=N)c32)cc1 (stereo not given)	Pf growth 48h inconclusive (no result: HCMV antiviral)
COc1ccc(OC)c2c1cc(C(=O)N[C@H](C(=O)N1CCC(C(=O)O)CC1)C(C)C)n2C	none
COc1ccc(-c2cc3c(=O)n(CC(=O)NCCCN4CCC(N5CCCCC5)CC4)nc(C)n3n2)cc1	Pf growth 96h 8.3µM, Pf growth 48h inconclusive, HCMV antiviral inconclusive
CCCCC(O)(c1ccc(CC)cc1)C(CN1CCOCC1)c1ccccc1 (stereo not given)	Pf growth 48h 1.9µM, HCMV antiviral -71
CN(C)c1ccc(/C=N/NC(=O)c2ccc3c(c2)OCCO3)cc1	Shiga inhibitor 48, CHX counter 34
Cc1cc(C(=O)CNCc2ccco2)c(C)n1-c1ccc(F)cc1	Shiga inhibitor 73.8, CHX counter 38.1
CCc1ccccc1NC(=O)C(CC)Sc1nc2cc3c(cc2c(=O)n1Cc1ccco1)OCO3 (stereo not given)	HCMV antiviral -94.1
O=C(Cn1cncn1)N/N=C/c1ccccc1O	CHX counter 9.9
CC(C)(C)P(=O)(c1ccncc1)N1CCCC1 (stereo not given)	Pf growth 96h 0.738µM, Pf growth 48h inconclusive
COc1ccc(-n2c(C)cc(C(=O)C[N+]34CCN(CC3)CC4)c2C)cc1	Pf growth 96h 5.86µM, HCMV antiviral inconclusive
O=C(CCNC(=O)Cn1ccc2ccccc2c1=O)NCc1ccccn1	Pf growth 96h inconclusive
COc1ccc(CC(N)c2csc(NC(=O)Nc3ccc(OC)cc3)n2)cc1 (stereo not given)	none (no result: Pf growth 96h, Shiga inhibitor, CHX counter, Pf growth 48h)
CCc1nc2ccc(C(=O)NC3CCN(Cc4ccccc4)CC3)cn2c1N(CC)Cc1cccc(Br)c1	none (no result: Pf growth 96h, Shiga inhibitor, CHX counter, Pf growth 48h)
O=C(NCCNC1CCCCC1)c1ccco1	none
COc1ccc(S(=O)(=O)Nc2ccc(N3CCOCC3)cc2)cc1[N+](=O)[O-]	none
CC(C)(C)c1ccc(-c2nc3cc(N)ccc3o2)cc1	Pf growth 96h inconclusive, Shiga inhibitor 94, CHX counter 51
CC(C)Sc1nnc([C@@H](N)Cc2ccccc2)o1	CHX counter 43
COC(CNc1ncnc2sc(-c3ccccc3)cc12)OC	none
O=S(=O)(c1ccc(F)cc1)c1snnc1-c1ccccc1	Pf growth 96h inconclusive, Pf growth 48h 9.3µM, HCMV antiviral -88
C[C@@]1(CO)[C@H](O)CC[C@@]2(C)[C@H]1CC[C@H]1C[C@@H]3C[C@@]12CC[C@]3(O)CO	Pf growth 96h 0.59µM, Pf growth 48h 0.52µM (no result: HCMV antiviral)
CCC(=O)O[C@]1(C(=O)CCl)[C@@H](C)CC2C3C[C@H](F)C4=CC(=O)C=CC4(C)[C@@]3(F)C(O)CC21C (stereo not given in full)	Pf growth 48h 1.9µM (no result: Shiga inhibitor, CHX counter, HCMV antiviral)
N/C(=N\OC(=O)C1CCCCC1)c1ccccn1	Shiga inhibitor 86, CHX counter 31
CC1(C)CC(NC(=O)Nc2ccc([N+](=O)[O-])cc2)CC(C)(C)N1	none
Cc1ccc(-c2nc3cc(NC(=O)c4cc5ccccc5o4)ccc3o2)cc1	none (no result: Pf growth 96h, Shiga inhibitor, CHX counter, Pf growth 48h)
Cc1[nH]n(-c2cccc(Cl)c2)c(=O)c1-c1ccccc1	Pf growth 96h 5.86µM (no result: Pf growth 48h)
Cc1nc(C)c(/C(O)=C/c2nc3ccccc3oc2=O)s1	CHX counter 21.8, Pf growth 48h inconclusive, HCMV antiviral inconclusive
CCC(=O)Nc1ccc(C(=O)Nc2ccc3c(c2)OCO3)cc1	Pf growth 96h inconclusive
O=C(OCC1CCCO1)c1ccc2c(c1)N(Cc1ccccc1Cl)C(=O)c1ccccc1S2(=O)=O (stereo not given)	none (no result: Pf growth 96h, Shiga inhibitor, CHX counter, Pf growth 48h)
COc1ccc([C@H]2CC(=O)C=C(c3cccc(C(C)C)c3)C2)cc1	Pf growth 96h inconclusive, Pf growth 48h inconclusive (no result: Shiga inhibitor, CHX counter)
Cc1[nH]n(-c2ccccc2)c(=O)c1-c1ccccc1	Pf growth 48h inconclusive
O=C(CSc1cccc2cccnc12)N/N=C/c1ccc(O)cc1	none
COc1ccc(Cn2nnc3c(=O)[nH]c(C4CCN(C(=O)c5ccc(C)cc5)CC4)nc32)cc1OC	none (no result: Pf growth 96h, Shiga inhibitor, CHX counter, Pf growth 48h)
Clc1ccc(/C=N/NC(=Nc2ccccc2)c2ccccn2)c(Cl)c1	Shiga inhibitor 123.6, CHX counter 41.3
CC(/C=N/Nc1nnc(C)c(=O)[nH]1)=C\c1ccccc1	Shiga inhibitor 81, CHX counter 26
CC12CCC(=O)N1C(C(=O)NNC(=O)COc1ccccc1Cl)CS2 (stereo not given)	none (no result: Shiga inhibitor, CHX counter)
Cc1ccc2[nH]c(=O)c(-c3noc(CC(C)C)n3)cc2c1	Pf growth 96h 5.2µM, Pf growth 48h 9.3µM
CCOC(=O)c1c(NC(=O)CSc2nc3cc(Cl)ccc3s2)sc(C(C)=O)c1C	HCMV antiviral -61
CCCCn1c(CN2CCN(c3cccc(Cl)c3)CC2)nc2c1c(=O)n(C)c(=O)n2C	HCMV antiviral -89
Cc1nc(-c2ccccc2Cl)sc1C(=O)/C=C/N(C)C	CHX counter 24.3
